# Shown is part of a subset that was picked to be rich in the strongest signals.
# B1: PX9961A-pdi-456-24-456 (Parabacteroides distasonis) (protein)
# chain: KTSSTQLPTIDAISSVADLTNAVNGVYEQQATEVGSYGAEFTLLADLRSGDFQSISTVNHAGPMYRYQTGKNDEMVYSFYKLFYNSLARLNNVLAAAENLEGADVDILKGELYAMRALYHFDLARVFAKLPSTTDMNDLGIVLSTEVYPTDYIGTRATLQQTYDQILKDIETALPLLSKDKQTGHINYWGALAIRARAYLYLEKNKEALADCKEIIASSPYKLYTRDEYIGAWDKEGTNEAIFEILVTPNYNAQRNSIGYFTHASGYGECAATESFLEELAKHPGDIRTELFAKETDNGYDGTYPQKYKGRDGQIYVNNPKVVRLSEVYLIAAEAALKAGDTSAAAGYMNTLRKNRIENYTDVASITLDDILLERRLELFTEGHTAWDAWRNGKSVNNKFVGEVKPGDYRTIMAIPIGEITVSRGQLIQNPGY
# Key:
# Assay in all cases: glycan array binding signal (z-score within array); higher = stronger binding
# Details in all cases: glycan notation: IUPAC condensed, linker removed
# [1] = molecular target: Fuc(a1-2)Gal(b1-3)GalNAc(b1-3)Gal(a1-4)Gal(b1-4)Glc
# Method in brief: (§1)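 The Consortium for Functional Glycomics database supplied 3228 glycan arrays, of which those lacking an available protein sequence were dropped. The binding signal, a within-array Z-score, was averaged across arrays of the same protein sequence and across linkers. Negative scores can be read as non-binding.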
# [2] = molecular target: Fuc(a1-2)Gal(b1-3)GlcNAc6S
# Method in brief: as §1
# [3] = molecular target: Fuc(a1-2)Gal(b1-3)[Fuc(a1-4)]GlcNAc(b1-2)Man(a1-3)[Fuc(a1-2)Gal(b1-3)[Fuc(a1-4)]GlcNAc(b1-2)Man(a1-6)]Man(b1-4)GlcNAc(b1-4)[Fuc(a1-6)]GlcNAc(b1-4)[Fuc(a1-6)]GlcNAc
# Method in brief: as §1
# [4] = molecular target: Fuc(a1-2)Gal(b1-4)GlcNAc(b1-3)Gal(b1-4)GlcNAc(b1-3)Gal(b1-4)GlcNAc
# Method in brief: as §1
# [5] = molecular target: Fuc(a1-2)Gal6S(b1-4)Glc6S
# Method in brief: as §1
# [6] = molecular target: Fuc(a1-2)[Gal(a1-3)]Gal
# Method in brief: as §1
# [7] = molecular target: Fuc(a1-2)[GalNAc(a1-3)]Gal(b1-4)[Fuc(a1-3)]GlcNAc(b1-3)GalNAc
# Method in brief: as §1
# [8] = molecular target: Fuc(a1-3)[Gal3S(b1-4)]GlcNAc6S
# Method in brief: as §1
# [9] = molecular target: Fuc(a1-4)GlcNAc
# Method in brief: as §1
# [10] = molecular target: Gal(a1-3)Gal(b1-4)GlcNAc(b1-2)Man(a1-3)[Gal(a1-3)Gal(b1-4)GlcNAc(b1-2)Man(a1-6)]Man(b1-4)GlcNAc(b1-4)GlcNAc
# Method in brief: as §1
# [11] = molecular target: Gal(a1-3)Gal(b1-4)[Fuc(a1-3)]GlcNAc(b1-2)Man(a1-3)[Gal(a1-3)Gal(b1-4)[Fuc(a1-3)]GlcNAc(b1-2)Man(a1-6)]Man(b1-4)GlcNAc(b1-4)GlcNAc
# Method in brief: as §1
# [12] = molecular target: Gal(a1-3)GalNAc
# Method in brief: as §1
# [13] = molecular target: Gal(a1-4)Gal(b1-4)GlcNAc(b1-2)Man(a1-3)[Gal(a1-4)Gal(b1-4)GlcNAc(b1-2)Man(a1-6)]Man(b1-4)GlcNAc(b1-4)GlcNAc
# Method in brief: as §1
# [14] = molecular target: Gal(a1-4)Gal(b1-4)GlcNAc(b1-3)Gal(b1-4)Glc
# Method in brief: as §1
# [15] = molecular target: Gal(b1-3)GlcNAc(b1-3)Gal(b1-4)GlcNAc(b1-2)[Gal(b1-3)GlcNAc(b1-3)Gal(b1-4)GlcNAc(b1-6)]Man(a1-6)[Gal(b1-3)GlcNAc(b1-3)Gal(b1-4)GlcNAc(b1-2)Man(a1-3)]Man(b1-4)GlcNAc(b1-4)[Fuc(a1-6)]GlcNAc
# Method in brief: as §1
# [16] = molecular target: Gal(b1-4)GalNAc(b1-3)[Fuc(a1-2)]Gal(b1-4)GlcNAc
# Method in brief: as §1
# [17] = molecular target: Gal(b1-4)GlcNAc(b1-2)[Gal(b1-4)GlcNAc(b1-6)]Man(a1-6)[Gal(b1-4)GlcNAc(b1-2)Man(a1-3)]Man(b1-4)GlcNAc(b1-4)[Fuc(a1-6)]GlcNAc
# Method in brief: as §1
# [18] = molecular target: Gal(b1-4)GlcNAc(b1-3)Gal(b1-3)GalNAc
# Method in brief: as §1
# [19] = molecular target: Gal(b1-4)GlcNAc(b1-3)Gal(b1-4)GlcNAc(b1-2)Man(a1-3)[Gal(b1-4)GlcNAc(b1-3)Gal(b1-4)GlcNAc(b1-2)Man(a1-6)]Man(b1-4)GlcNAc(b1-4)GlcNAc
# Method in brief: as §1
# [20] = molecular target: Gal(b1-4)GlcNAc(b1-3)Gal(b1-4)GlcNAc(b1-2)Man(a1-3)[Gal(b1-4)GlcNAc(b1-3)Gal(b1-4)GlcNAc(b1-2)Man(a1-6)]Man(b1-4)GlcNAc(b1-4)[Fuc(a1-6)]GlcNAc
# Method in brief: as §1
# [21] = molecular target: Gal(b1-4)GlcNAc(b1-3)Gal(b1-4)GlcNAc(b1-3)Gal(b1-4)GlcNAc(b1-2)[Gal(b1-4)GlcNAc(b1-3)Gal(b1-4)GlcNAc(b1-3)Gal(b1-4)GlcNAc(b1-6)]Man(a1-6)[Gal(b1-4)GlcNAc(b1-3)Gal(b1-4)GlcNAc(b1-3)Gal(b1-4)GlcNAc(b1-2)Man(a1-3)]Man(b1-4)GlcNAc(b1-4)[Fuc(a1-6)]GlcNAc
# Method in brief: as §1
# [22] = molecular target: Gal(b1-4)GlcNAc(b1-3)Gal(b1-4)GlcNAc(b1-3)Gal(b1-4)GlcNAc(b1-3)Gal(b1-4)GlcNAc(b1-2)Man(a1-3)[Gal(b1-4)GlcNAc(b1-3)Gal(b1-4)GlcNAc(b1-3)Gal(b1-4)GlcNAc(b1-3)Gal(b1-4)GlcNAc(b1-2)Man(a1-6)]Man(b1-4)GlcNAc(b1-4)GlcNAc
# Method in brief: as §1
# [23] = molecular target: Gal(b1-4)GlcNAc(b1-3)Gal(b1-4)GlcNAc(b1-3)Gal(b1-4)GlcNAc(b1-3)Gal(b1-4)GlcNAc(b1-2)Man(a1-3)[Gal(b1-4)GlcNAc(b1-3)Gal(b1-4)GlcNAc(b1-3)Gal(b1-4)GlcNAc(b1-3)Gal(b1-4)GlcNAc(b1-2)Man(a1-6)]Man(b1-4)GlcNAc(b1-4)[Fuc(a1-6)]GlcNAc
# Method in brief: as §1
# [24] = molecular target: Gal(b1-4)GlcNAc(b1-3)Gal(b1-4)GlcNAc(b1-3)Gal(b1-4)GlcNAc(b1-3)Gal(b1-4)GlcNAc(b1-3)Gal(b1-4)GlcNAc(b1-2)Man(a1-3)[Gal(b1-4)GlcNAc(b1-3)Gal(b1-4)GlcNAc(b1-3)Gal(b1-4)GlcNAc(b1-3)Gal(b1-4)GlcNAc(b1-3)Gal(b1-4)GlcNAc(b1-2)Man(a1-6)]Man(b1-4)GlcNAc(b1-4)GlcNAc
# Method in brief: as §1
# [25] = molecular target: Gal(b1-4)GlcNAc(b1-3)Gal(b1-4)GlcNAc(b1-3)Gal(b1-4)GlcNAc(b1-3)Gal(b1-4)GlcNAc(b1-3)Gal(b1-4)GlcNAc(b1-3)Gal(b1-4)GlcNAc(b1-2)Man(a1-3)[Gal(b1-4)GlcNAc(b1-3)Gal(b1-4)GlcNAc(b1-3)Gal(b1-4)GlcNAc(b1-3)Gal(b1-4)GlcNAc(b1-3)Gal(b1-4)GlcNAc(b1-3)Gal(b1-4)GlcNAc(b1-2)Man(a1-6)]Man(b1-4)GlcNAc(b1-4)GlcNAc
# Method in brief: as §1
# [26] = molecular target: Gal(b1-4)GlcNAc(b1-3)Gal(b1-4)GlcNAc(b1-3)GalNAc
# Method in brief: as §1
# [27] = molecular target: Gal3S(b1-4)Glc
# Method in brief: as §1
# [28] = molecular target: GalNAc(a1-3)Gal
# Method in brief: as §1
# [29] = molecular target: GalNAc(b1-3)Gal(a1-4)Gal(b1-4)GlcNAc(b1-3)Gal(b1-4)Glc
# Method in brief: as §1
# [30] = molecular target: Glc(b1-6)Glc
# Method in brief: as §1
# [31] = molecular target: GlcNAc(b1-2)Man(a1-3)[GlcNAc(b1-4)][GlcNAc(b1-2)Man(a1-6)]Man(b1-4)GlcNAc(b1-4)GlcNAc
# Method in brief: as §1
# [32] = molecular target: GlcNAc(b1-3)Gal(b1-4)GlcNAc(b1-2)[GlcNAc(b1-3)Gal(b1-4)GlcNAc(b1-6)]Man(a1-6)[GlcNAc(b1-3)Gal(b1-4)GlcNAc(b1-2)Man(a1-3)]Man(b1-4)GlcNAc(b1-4)GlcNAc
# Method in brief: as §1
# [33] = molecular target: GlcNAc(b1-3)Gal(b1-4)GlcNAc(b1-3)Gal(b1-4)GlcNAc(b1-3)Gal(b1-4)GlcNAc(b1-3)Gal(b1-4)GlcNAc(b1-2)Man(a1-3)[GlcNAc(b1-3)Gal(b1-4)GlcNAc(b1-3)Gal(b1-4)GlcNAc(b1-3)Gal(b1-4)GlcNAc(b1-3)Gal(b1-4)GlcNAc(b1-2)Man(a1-6)]Man(b1-4)GlcNAc(b1-4)[Fuc(a1-6)]GlcNAc
# Method in brief: as §1
# [34] = molecular target: GlcNAc(b1-3)Gal(b1-4)GlcNAc(b1-3)GalNAc
# Method in brief: as §1
# [35] = molecular target: GlcNAc(b1-3)Gal(b1-4)GlcNAc(b1-3)[GlcNAc(b1-3)Gal(b1-4)GlcNAc(b1-3)]GalNAc
# Method in brief: as §1
# [36] = molecular target: Neu5Ac(a2-3)Gal(b1-3)GlcNAc(b1-2)Man(a1-3)[Neu5Ac(a2-3)Gal(b1-3)GlcNAc(b1-2)Man(a1-6)]Man(b1-4)GlcNAc(b1-4)GlcNAc
# Method in brief: as §1
# [37] = molecular target: Neu5Ac(a2-3)Gal(b1-3)GlcNAc(b1-4)Gal(b1-4)Glc
# Method in brief: as §1
# [38] = molecular target: Neu5Ac(a2-3)Gal(b1-3)GlcNAc(b1-6)GalNAc
# Method in brief: as §1
# [39] = molecular target: Neu5Ac(a2-3)Gal(b1-3)GlcNAc6S
# Method in brief: as §1
# [40] = molecular target: Neu5Ac(a2-3)Gal(b1-4)[Fuc(a1-3)]GlcNAc(b1-2)Man
# Method in brief: as §1
# [41] = molecular target: Neu5Ac(a2-3)Gal(b1-4)[Fuc(a1-3)]GlcNAc(b1-6)[Neu5Ac(a2-3)Gal(b1-3)]GalNAc
# Method in brief: as §1
# [42] = molecular target: Neu5Ac(a2-6)Gal
# Method in brief: as §1
# [43] = molecular target: Neu5Ac(a2-6)Gal(b1-4)GlcNAc(b1-2)Man(a1-3)Man(b1-4)GlcNAc(b1-4)GlcNAc
# Method in brief: as §1
# [44] = molecular target: Neu5Ac(a2-6)Gal(b1-4)GlcNAc(b1-2)[Neu5Ac(a2-6)Gal(b1-4)GlcNAc(b1-4)]Man(a1-3)[GlcNAc(b1-4)][Neu5Ac(a2-6)Gal(b1-4)GlcNAc(b1-4)Man(a1-6)]Man(b1-4)GlcNAc(b1-4)GlcNAc
# Method in brief: as §1
# [45] = molecular target: Neu5Ac(a2-6)Gal(b1-4)GlcNAc(b1-6)[Gal(b1-3)]GalNAc
# Method in brief: as §1
binder,measurement,setting,value
B1,glycan array binding signal (z-score),[1],-0.216
same,glycan array binding signal (z-score),[2],0.178
same,glycan array binding signal (z-score),[3],0.196
same,glycan array binding signal (z-score),[4],-0.148
same,glycan array binding signal (z-score),[5],-0.221
same,glycan array binding signal (z-score),[6],1.54
same,glycan array binding signal (z-score),[7],0.753
same,glycan array binding signal (z-score),[8],-0.41
same,glycan array binding signal (z-score),[9],7.24
same,glycan array binding signal (z-score),[10],0.21
same,glycan array binding signal (z-score),[11],0.63
same,glycan array binding signal (z-score),[12],-0.152
same,glycan array binding signal (z-score),[13],0.514
same,glycan array binding signal (z-score),[14],0.043
same,glycan array binding signal (z-score),[15],1.83
same,glycan array binding signal (z-score),[16],-0.317
same,glycan array binding signal (z-score),[17],2.12
same,glycan array binding signal (z-score),[18],-0.575
same,glycan array binding signal (z-score),[19],2.2
same,glycan array binding signal (z-score),[20],2.48
same,glycan array binding signal (z-score),[21],2.11
same,glycan array binding signal (z-score),[22],0.035
same,glycan array binding signal (z-score),[23],6.49
same,glycan array binding signal (z-score),[24],2.59
same,glycan array binding signal (z-score),[25],7.59
same,glycan array binding signal (z-score),[26],0.087
same,glycan array binding signal (z-score),[27],-0.121
same,glycan array binding signal (z-score),[28],3.31
same,glycan array binding signal (z-score),[29],0.012
same,glycan array binding signal (z-score),[30],-0.218
same,glycan array binding signal (z-score),[31],-0.42
same,glycan array binding signal (z-score),[32],0.033
same,glycan array binding signal (z-score),[33],2.18
same,glycan array binding signal (z-score),[34],0.389
same,glycan array binding signal (z-score),[35],-0.009
same,glycan array binding signal (z-score),[36],-0.512
same,glycan array binding signal (z-score),[37],-0.437
same,glycan array binding signal (z-score),[38],0.343
same,glycan array binding signal (z-score),[39],0.048
same,glycan array binding signal (z-score),[40],-0.398
same,glycan array binding signal (z-score),[41],0.273
same,glycan array binding signal (z-score),[42],-0.046
same,glycan array binding signal (z-score),[43],-0.293
same,glycan array binding signal (z-score),[44],-0.061
same,glycan array binding signal (z-score),[45],-0.445
